For 18 compounds, Potency results are on record in PubChem BioAssay AID2318 (National Center for Advancing Translational Sciences (NCATS), 2010).

Molecules are shown by their SMILES. Some of the results follow. Entries that show only a call come without a potency. Records with an inconclusive call do not appear. Active and inactive are the calls of the source. The call rests on the fitted dose curve.
Potency means the concentration at half of the fitted maximal effect.

The nature of this assay: Cycloheximide Counterscreen for Small Molecule Inhibitors of Shiga Toxin (Confirmatory). As to conditions: protein synthesis reporter, Shiga toxin assay; series mostly up to 38.3 µM. (In general: The purpose of a counterscreen is to sort out artefacts and off-target activity.)
In the case of `CCOc1ccc(NC(=O)Nc2ccc(N(C)C(C)=O)cc2)cc1`, the Potency result was “inactive”.

As for `O=C(c1cc(-c2cccc(O)c2)on1)N1CCc2ccccc2C1`, the Potency entry was “inactive”.

For the compound `CSCc1cc(N2CCOCC2)nc(SCc2ccc(Cl)cc2Cl)n1`, the Potency entry is “inactive”.

Consider `CN(Cc1nc2ccc(F)cc2[nH]1)Cc1nc(CC2CC2)no1`, for which the Potency result was “inactive”.

For the compound `COc1ccc(-c2noc(COc3ccc(Cl)c(C)c3)n2)cc1`, the Potency result was “inactive”.

As to `Cc1ccc(-c2cc(C(=O)N3CCc4ccccc4C3)no2)cc1`, the Potency entry is “inactive”.

As for `CCCc1nc2ccccc2c(=O)n1NC(=O)c1c(O)c2ccccc2[nH]c1=O`, the Potency entry is “inactive”.

As for `Nc1nonc1C(=O)NCCc1ccccc1`, the Potency entry was “inactive”.

Regarding `C=CCNC(=O)c1ccc(C)c(Br)c1`, the Potency entry was “inactive”.

For the compound `COc1ccc(N(CCC#N)S(=O)(=O)c2ccc(Cl)cc2)cc1`, the Potency entry is “inactive”.

Take `COc1ccccc1N1N=C(c2cccs2)CC1c1ccccc1` (stereo not drawn): the Potency result was “inactive”.

For `CCN1CCN(Cc2c(O)ccc3c(=O)c(-c4ccc(OC)c(OC)c4)c(C(F)(F)F)oc23)CC1`, the Potency entry was “inactive”.

As to `CC(=O)c1ccc(N2CCN(C(=O)c3ccc4nc[nH]c4c3)CC2)cc1`, the Potency result is “inactive”.

Regarding `Cc1nc(SCC(=O)Nc2cc(C)on2)c2c3c(sc2n1)CCCC3`, the Potency entry was “inactive”.

As for `Cc1cc(C(=O)COC(=O)C2CC2)c(C)n1-c1ccc(F)cc1`, the Potency is 2000 nM (active).

As for `O=C(COC(=O)c1cccs1)Nc1ccccc1Cl`, the Potency entry was “inactive”.

On to `COc1ccc(S(=O)(=O)Nc2ccc3c(c2)OCO3)cc1Cl`, for which the Potency entry is “inactive”.

As for `COc1ccc(C(=O)Nc2ccccc2C(=O)NCc2ccco2)cc1`, the Potency entry was “inactive”.
